# Results taken from PubChem BioAssay (EPA / NIEHS).
# Several values for one entry are separate records, joined by “and”; a condition that tells them apart may be missing. Equal values may be shown once. Records with an inconclusive call do not appear. Some structures have more than one record in an assay (separate samples or runs), and their calls can disagree. Activity calls are given as the source filed them. The calls were made as follows, unless noted: active = hit-call score of the fitted dose curve at least 0.9, where 1 is the maximum; inconclusive = response in the unintended direction; inactive = score below 0.9.
# Tests used:
# [1] = target: mouse Estrogen Receptor alpha (Era), Esr1 (gene 13982) (UniProt P19785); experiment: NVS_NR_mERa: NovaScreen (NVS) Nuclear Receptor Binding Assay for mouse Estrogen Receptor alpha (Era) (AID 2283378);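 also: hit means loss of bound radioligand signal relative to DMSO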
# In short: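 Cell-free radioligand binding with extracted mouse Era protein; competitive displacement of radiolabelled ligand, read by filter-based scintillation counting 18 hours after dosing. Loss of signal versus DMSO baseline taken as binding; single screening concentration 25 uM, actives followed in concentration series.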
# [2] = target: human Norepinephrine Transporter (NET), SLC6A2 (gene 6530) (UniProt P23975); experiment: NVS_TR_hNET: NovaScreen (NVS) Transporter Assay for human Norepinephrine Transporter (NET) (AID 2283377);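 also: cell-free membrane protein extracted from CHO cells expressing human NET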;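 as to AC50: displacement of radioligand from human NET seen as loss of scintillation signal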
# In short: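 Scintillation counts of filter-retained radioligand served as the readout, taken 1 h post-dosing in a cell-free CHO-derived system. Test chemicals ran first at 25 uM in duplicate; confirmed hits were retested across concentrations.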
# [3] = target: Estrogen receptor beta (Homo sapiens) (UniProt Q92731); experiment: OT_ER_ERbERb_1440: Odyssey Thera (OT) 24-hour HEK293T Protein-Complementation Assay for Estrogen Receptor-beta/-beta Homodimer (AID 2283380);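 also: fluorescence gain from ER beta LBD homodimer complementation read by laser scanning cytometry; scored as signal increase over DMSO baseline for both agonists and antagonists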
# In short: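 Fluorescence increase, nuclear for agonists or whole-cell for antagonists, relative to DMSO vehicle, quantified by laser scanning cytometer after fixation and Draq5 staining. Readout from 24 h treatment of HEK293T cells carrying complementation-paired ER beta LBD (aa 310-547).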
# [4] = target: Estrogen receptor (Homo sapiens) (UniProt P03372); experiment: OT_ERa_GFPERaERE_0480: Odyssey Thera (OT) 8-hour HeLa Transcription Induction Assay for Estrogen Receptor (AID 2283381; active = hit-call score of the fitted dose curve at least 0.9, where 1 is the maximum; inactive = score below 0.9)
# In short: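 HeLa cells expressing GFP reporter under estrogen response element, imaged 8 h after dosing. GFP induction quantified by high-content fluorescence microscopy image analysis; gain of signal fitted versus DMSO.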
# [5] = target: Bile acid receptor (Homo sapiens) (UniProt Q96RI1); experiment: OT_FXR_FXRSRC1_0480: Odyssey Thera (OT) 8-hour HEK293T Protein-Complementation Assay for Farnesoid X receptor/SRC-1 Co-activator (AID 2283383)
# In short: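 HEK293T protein-fragment complementation assay: FXR and SRC-1 coactivator are fused to reporter fragments, and their interaction restores a fluorescent reporter. Readout was taken 8 h after dosing, with gain of signal fit relative to DMSO.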
# [6] = target: Retinoic acid receptor RXR-alpha (Homo sapiens) (UniProt P19793); experiment: OT_NURR1_NURR1RXRa_1440: Odyssey Thera (OT) 24-hour HEK293T Protein Complementation Assay for Nurr1/retinoid X receptor (RXR) (AID 2283386)
# In short: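 HEK293T protein-fragment complementation of Nurr1 and RXRα fused to reporter fragments; compounds 24 h. Fluorescence gain from reconstituted reporter fitted versus DMSO.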
# [7] = target: Peroxisome proliferator-activated receptor gamma (Homo sapiens) (UniProt P37231); experiment: OT_PPARg_PPARgSRC1_0480: Odyssey Thera (OT) 8-hour Protein-Complementation Assay for Peroxisome Proliferator-activated Receptor Gamma / SRC-1 Co-activator (AID 2283387);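 also: nuclear to cytoplasmic split Venus YFP fluorescence ratio reporting PPARg SRC-1 interaction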
# In short: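 HEK293T transiently transfected with PPARg and SRC-1 fused to Venus YFP fragments, compounds 8 h at 37C. Fixed, Draq5-stained cells imaged; nuclear/cytoplasmic 488 nm fluorescence ratio over at least 350 cells per image; gain fitted versus DMSO.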
# [8] = CEETOX_H295R_11DCORT: CeeTox H295R High-throughput Steroidogenesis Assay for 11-Deoxycortisol (11DCORT) (AID 2283432; active = hit-call score of the fitted dose curve at least 0.9, where 1 is the maximum; inactive = score below 0.9); conditions: actives raise or lower the signal
# In short: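 H295R cells prestimulated 48 h with 10 uM forskolin, then exposed 48 h to chemical in 0.1% DMSO. 11-Deoxycortisol in medium quantified by HPLC-MS/MS after MTBE extraction; bidirectional fit versus DMSO. MTT viability read in same wells.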
# [9] = CEETOX_H295R_OHPREG: CeeTox H295R High-throughput Steroidogenesis Assay for OH-Pregnenolone (OHPREG) (AID 2283434; active = hit-call score of the fitted dose curve at least 0.9, where 1 is the maximum; inactive = score below 0.9); conditions: actives raise or lower the signal
# In short: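 Hormone levels in spent medium were measured by tandem mass spectrometry following liquid-liquid extraction. Cells (H295R) had been forskolin-stimulated (10 uM, 48 h) before a 48 h chemical exposure at 0.1% DMSO, with activity fitted in both directions against DMSO.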
# [10] = CEETOX_H295R_OHPROG: CeeTox H295R High-throughput Steroidogenesis Assay for OH-Progesterone (OHPROG) (AID 2283435; active = hit-call score of the fitted dose curve at least 0.9, where 1 is the maximum; inactive = score below 0.9); conditions: actives raise or lower the signal
# In short: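 H295R adrenal cells prestimulated 48 h with 10 uM forskolin, then exposed 48 h to chemical (0.1% DMSO final). 17alpha-hydroxyprogesterone in medium quantified by HPLC-MS/MS; bidirectional fit versus DMSO, with MTT viability measured in the same wells.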
# [11] = CEETOX_H295R_CORTIC: CeeTox H295R High-throughput Steroidogenesis Assay for Corticosterone (CORTIC) (AID 2283437; active = hit-call score of the fitted dose curve at least 0.9, where 1 is the maximum; inactive = score below 0.9;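 also: corticosterone secreted into medium quantified by mass spectrometry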); conditions: actives raise or lower the signal
# In short: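 Corticosterone secreted into medium is measured by reverse-phase HPLC with tandem MS following liquid-liquid extraction. Cells are forskolin-stimulated (10 uM, 48 h) before 48 h test exposure; activity fitted in both directions against DMSO.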
# [12] = CEETOX_H295R_CORTISOL: CeeTox H295R High-throughput Steroidogenesis Assay for Cortisol (AID 2283438; active = hit-call score of the fitted dose curve at least 0.9, where 1 is the maximum; inactive = score below 0.9;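 also: cortisol secreted into medium quantified by LC-MS/MS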); conditions: actives raise or lower the signal
# In short: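 Forskolin-primed H295R cells (10 uM, 48 h) treated 48 h with test chemical in 0.1% DMSO. Cortisol in medium quantified by MTBE extraction and HPLC-MS/MS; bidirectional fit vs DMSO, MTT viability in same wells.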
# [13] = CEETOX_H295R_DOC: CeeTox H295R High-throughput Steroidogenesis Assay for DOC (AID 2283439; active = hit-call score of the fitted dose curve at least 0.9, where 1 is the maximum; inactive = score below 0.9); conditions: actives raise or lower the signal
# In short: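 H295R cells prestimulated 48 h with 10 uM forskolin, then exposed 48 h to test chemical (0.1% DMSO final). Medium 11-deoxycorticosterone measured by HPLC-MS/MS after MTBE extraction; bidirectional fit vs DMSO, viability checked by MTT in same wells.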
# [14] = CEETOX_H295R_ESTRADIOL: CeeTox H295R High-throughput Steroidogenesis Assay for Estradiol (AID 2283440; active = hit-call score of the fitted dose curve at least 0.9, where 1 is the maximum; inactive = score below 0.9;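 also: estradiol secreted into medium quantified by LC-MS/MS after dansyl derivatisation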); conditions: actives raise or lower the signal
# In short: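 H295R adrenocortical cells were prestimulated with 10 uM forskolin for 48 h, then exposed to test chemical in 0.1% DMSO for 48 h. Medium estradiol was extracted with MTBE, dansyl-derivatized and quantified by HPLC-MS/MS; bidirectional fit versus DMSO.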
# [15] = CEETOX_H295R_ESTRONE: CeeTox H295R High-throughput Steroidogenesis Assay for Estrone (AID 2283441; active = hit-call score of the fitted dose curve at least 0.9, where 1 is the maximum; inactive = score below 0.9;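 also: estrone secreted into medium measured by LC-MS/MS after dansyl derivatization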); conditions: actives raise or lower the signal
# In short: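 H295R cells prestimulated 48 h with 10 uM forskolin, then exposed 48 h to chemicals in 0.1% DMSO final; estrone in medium extracted with MTBE, dansyl-derivatized, quantified by HPLC-MS/MS; bidirectional fitting versus DMSO, viability by MTT.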
# [16] = CEETOX_H295R_PROG: CeeTox H295R High-throughput Steroidogenesis Assay for Progesterone (PROG) (AID 2283442; active = hit-call score of the fitted dose curve at least 0.9, where 1 is the maximum; inactive = score below 0.9); conditions: actives raise or lower the signal
# In short: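 H295R human adrenal cells were prestimulated with 10 uM forskolin for 48 h, then exposed to test chemical (0.1% DMSO final) for 48 h. Medium progesterone was MTBE-extracted and quantified by HPLC-MS/MS, with bidirectional fitting against DMSO.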
# [17] = target: Retinoic acid receptor RXR-alpha (Homo sapiens) (UniProt P19793); experiment: OT_NURR1_NURR1RXRa_0480: Odyssey Thera (OT) 8-hour HEK293T Protein Complementation Assay for Nurr1/retinoid X receptor (RXR) (AID 2283385)
# In short: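 HEK293T cells expressing Nurr1 and RXRα fused to reporter fragments (protein-fragment complementation); fluorescence measured 8 h after dosing. Gain of signal fitted relative to DMSO.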
# human Norepinephrine Transporter (NET), SLC6A2 (gene 6530), sequence (P23975 whole entry, looked up): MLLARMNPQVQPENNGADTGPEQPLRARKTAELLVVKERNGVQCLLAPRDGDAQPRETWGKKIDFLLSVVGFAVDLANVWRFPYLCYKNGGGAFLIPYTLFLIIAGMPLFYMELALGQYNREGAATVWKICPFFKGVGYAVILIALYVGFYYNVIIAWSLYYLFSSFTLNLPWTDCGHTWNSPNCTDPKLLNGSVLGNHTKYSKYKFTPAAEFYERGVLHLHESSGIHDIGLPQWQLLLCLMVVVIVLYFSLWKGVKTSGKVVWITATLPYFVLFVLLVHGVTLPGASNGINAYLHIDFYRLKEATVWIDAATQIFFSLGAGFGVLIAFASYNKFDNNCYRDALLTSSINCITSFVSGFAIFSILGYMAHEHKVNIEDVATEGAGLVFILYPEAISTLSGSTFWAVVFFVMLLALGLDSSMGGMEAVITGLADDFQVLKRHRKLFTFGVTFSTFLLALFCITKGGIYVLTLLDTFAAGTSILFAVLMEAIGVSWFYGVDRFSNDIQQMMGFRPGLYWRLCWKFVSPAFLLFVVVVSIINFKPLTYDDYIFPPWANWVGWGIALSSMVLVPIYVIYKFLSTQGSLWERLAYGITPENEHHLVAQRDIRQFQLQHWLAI
# Peroxisome proliferator-activated receptor gamma (Homo sapiens), sequence (P37231 whole entry, looked up, the tested form may be a part): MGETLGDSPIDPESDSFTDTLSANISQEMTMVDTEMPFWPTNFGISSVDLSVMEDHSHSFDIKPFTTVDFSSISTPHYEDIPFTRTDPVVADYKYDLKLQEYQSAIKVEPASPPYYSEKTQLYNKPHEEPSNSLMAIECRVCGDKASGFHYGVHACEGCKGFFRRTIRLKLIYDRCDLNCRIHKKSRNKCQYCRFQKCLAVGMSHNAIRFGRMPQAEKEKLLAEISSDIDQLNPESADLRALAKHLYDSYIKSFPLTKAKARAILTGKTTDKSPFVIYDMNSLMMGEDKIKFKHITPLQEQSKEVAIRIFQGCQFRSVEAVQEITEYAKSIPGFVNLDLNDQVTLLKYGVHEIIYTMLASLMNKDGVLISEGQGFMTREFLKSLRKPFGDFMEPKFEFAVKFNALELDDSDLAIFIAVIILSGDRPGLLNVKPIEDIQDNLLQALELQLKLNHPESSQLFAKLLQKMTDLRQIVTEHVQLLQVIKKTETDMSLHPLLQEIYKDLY
# mouse Estrogen Receptor alpha (Era), Esr1 (gene 13982), sequence (P19785 whole entry, looked up): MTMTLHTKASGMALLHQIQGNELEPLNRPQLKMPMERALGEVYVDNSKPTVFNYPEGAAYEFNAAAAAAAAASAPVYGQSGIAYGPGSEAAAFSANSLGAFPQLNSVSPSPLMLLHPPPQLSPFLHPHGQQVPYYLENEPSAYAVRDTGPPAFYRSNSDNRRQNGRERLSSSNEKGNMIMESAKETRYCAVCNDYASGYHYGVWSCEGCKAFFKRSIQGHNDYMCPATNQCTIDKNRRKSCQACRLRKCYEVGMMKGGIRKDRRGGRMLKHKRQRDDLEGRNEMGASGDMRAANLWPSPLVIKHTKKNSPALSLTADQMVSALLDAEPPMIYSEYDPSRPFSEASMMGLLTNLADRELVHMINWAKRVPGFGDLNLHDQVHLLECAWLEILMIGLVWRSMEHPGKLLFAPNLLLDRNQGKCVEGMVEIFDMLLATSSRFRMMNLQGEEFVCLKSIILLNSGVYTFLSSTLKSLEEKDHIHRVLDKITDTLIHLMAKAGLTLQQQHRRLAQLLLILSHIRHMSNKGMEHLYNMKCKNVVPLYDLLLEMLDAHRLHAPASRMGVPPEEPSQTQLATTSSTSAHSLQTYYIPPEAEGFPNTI
# Retinoic acid receptor RXR-alpha (Homo sapiens), sequence (P19793 whole entry, looked up, the tested form may be a part): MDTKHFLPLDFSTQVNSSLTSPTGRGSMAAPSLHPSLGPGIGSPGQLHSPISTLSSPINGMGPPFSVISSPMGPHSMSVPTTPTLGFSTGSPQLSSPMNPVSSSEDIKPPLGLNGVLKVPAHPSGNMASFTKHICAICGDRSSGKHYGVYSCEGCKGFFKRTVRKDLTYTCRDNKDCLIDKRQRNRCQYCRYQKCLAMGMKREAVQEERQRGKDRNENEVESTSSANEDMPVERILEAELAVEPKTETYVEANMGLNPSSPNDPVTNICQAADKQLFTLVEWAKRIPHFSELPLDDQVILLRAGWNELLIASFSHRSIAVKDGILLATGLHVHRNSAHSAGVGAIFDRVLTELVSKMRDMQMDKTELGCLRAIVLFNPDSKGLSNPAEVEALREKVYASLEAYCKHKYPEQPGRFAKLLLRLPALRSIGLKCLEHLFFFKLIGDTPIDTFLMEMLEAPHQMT
# Estrogen receptor beta (Homo sapiens), sequence (Q92731 whole entry, looked up, the tested form may be a part): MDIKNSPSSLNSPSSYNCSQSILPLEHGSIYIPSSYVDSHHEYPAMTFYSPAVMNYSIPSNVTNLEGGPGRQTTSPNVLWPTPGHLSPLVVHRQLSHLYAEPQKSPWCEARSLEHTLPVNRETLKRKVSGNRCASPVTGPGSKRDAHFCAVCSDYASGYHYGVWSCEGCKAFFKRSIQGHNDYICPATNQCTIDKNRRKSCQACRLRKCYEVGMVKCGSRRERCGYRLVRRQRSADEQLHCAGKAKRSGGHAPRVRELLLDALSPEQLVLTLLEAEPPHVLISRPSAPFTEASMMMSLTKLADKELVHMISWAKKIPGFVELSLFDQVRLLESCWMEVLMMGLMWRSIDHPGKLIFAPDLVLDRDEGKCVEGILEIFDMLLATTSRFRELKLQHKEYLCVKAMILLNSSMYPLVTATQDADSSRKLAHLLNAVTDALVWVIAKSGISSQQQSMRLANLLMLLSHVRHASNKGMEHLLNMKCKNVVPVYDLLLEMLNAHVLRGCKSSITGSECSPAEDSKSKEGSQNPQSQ
# Estrogen receptor (Homo sapiens), sequence (P03372 whole entry, looked up): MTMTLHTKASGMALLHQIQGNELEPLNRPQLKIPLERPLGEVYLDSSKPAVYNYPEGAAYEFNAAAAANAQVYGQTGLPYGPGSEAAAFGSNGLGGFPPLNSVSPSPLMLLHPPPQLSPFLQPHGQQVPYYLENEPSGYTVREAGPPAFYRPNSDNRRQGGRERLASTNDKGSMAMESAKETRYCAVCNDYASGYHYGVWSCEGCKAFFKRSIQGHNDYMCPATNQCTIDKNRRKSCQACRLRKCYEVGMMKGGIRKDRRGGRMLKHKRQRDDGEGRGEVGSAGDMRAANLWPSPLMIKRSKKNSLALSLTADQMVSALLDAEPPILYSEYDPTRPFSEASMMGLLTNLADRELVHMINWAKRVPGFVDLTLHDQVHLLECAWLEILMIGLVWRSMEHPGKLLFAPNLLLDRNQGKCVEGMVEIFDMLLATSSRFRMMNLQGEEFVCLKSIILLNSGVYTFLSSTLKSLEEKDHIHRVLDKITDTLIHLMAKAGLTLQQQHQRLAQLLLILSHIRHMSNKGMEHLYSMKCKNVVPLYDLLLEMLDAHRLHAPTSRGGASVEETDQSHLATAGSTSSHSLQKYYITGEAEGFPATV
# Bile acid receptor (Homo sapiens), sequence (Q96RI1 whole entry, looked up, the tested form may be a part): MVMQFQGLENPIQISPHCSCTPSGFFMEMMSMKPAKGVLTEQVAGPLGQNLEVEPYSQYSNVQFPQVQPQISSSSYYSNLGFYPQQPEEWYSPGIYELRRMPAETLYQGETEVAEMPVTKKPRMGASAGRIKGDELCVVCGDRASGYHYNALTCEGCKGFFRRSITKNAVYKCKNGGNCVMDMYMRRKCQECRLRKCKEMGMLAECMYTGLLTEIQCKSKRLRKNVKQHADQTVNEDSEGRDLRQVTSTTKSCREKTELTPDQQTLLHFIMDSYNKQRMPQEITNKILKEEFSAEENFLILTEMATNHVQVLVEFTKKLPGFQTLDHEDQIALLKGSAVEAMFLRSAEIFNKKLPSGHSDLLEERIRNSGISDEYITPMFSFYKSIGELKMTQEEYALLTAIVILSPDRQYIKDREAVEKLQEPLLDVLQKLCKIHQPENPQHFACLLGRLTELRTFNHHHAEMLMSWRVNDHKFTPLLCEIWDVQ
compound,measurement,setting,value
COC(=O)c1cc(Oc2ccc(Cl)cc2Cl)ccc1[N+](=O)[O-],outcome,[1],inactive
CCCCCCCCCCCCN(C)C,outcome,[2],inactive
same,outcome,[3],inactive
same,outcome,[4],inactive
same,outcome,[5],inactive
same,outcome,[6],inactive
same,outcome,[7],inactive
same,outcome,[8],inactive
same,outcome,[9],inactive
same,outcome,[10],inactive
same,outcome,[11],inactive
same,outcome,[12],inactive
same,outcome,[13],inactive
same,outcome,[14],inactive
same,outcome,[15],inactive
same,outcome,[16],inactive
[Cl][Sn]([c]1ccccc1)([c]1ccccc1)[c]1ccccc1,AC50,[2],1.19 µM (active)
C=CC(=O)[O][Sn]([CH2]CCC)([CH2]CCC)[CH2]CCC,outcome,[1],inactive
O=C(NC(=O)c1c(F)cccc1F)Nc1cc(Cl)c(Oc2ncc(C(F)(F)F)cc2Cl)c(Cl)c1,outcome,[1],inactive
N#Cc1ccccc1N,outcome,[2],inactive
Nc1ccc(Br)cc1,outcome,[1],inactive
CCCCCCCCCCCCc1cccc(S(=O)(=O)O)c1,AC50,[2],18.7 µM (active)
same,outcome,[17],inactive
same,outcome,[6],inactive
Oc1ccc(Cc2ccc(O)cc2)cc1,AC50,[2],25 µM (active)
Cc1ccc(OP(=O)(Oc2ccc(C)cc2C)Oc2ccc(C)cc2C)c(C)c1,AC50,[2],1.47 µM (active)
OCC(c1ccc(Cl)cc1)c1ccc(Cl)cc1,outcome,[1],inactive
O=C(Cl)OCCOCCOC(=O)Cl,AC50,[1],6.49 µM (active)
O=[N+]([O-])c1ccc(Nc2ccccc2)cc1,AC50,[2],20.4 µM (active)
same,outcome,[1],inactive
same,outcome,[8],inactive
same,outcome,[9],inactive
same,AC50,[10],1.42 µM (active)
same,outcome,[11],inactive
same,outcome,[12],inactive
same,outcome,[13],inactive
same,outcome,[14],inactive
same,outcome,[15],inactive
same,outcome,[16],inactive
Oc1cc(Cl)c(Cl)cc1Cl,AC50,[2],10.8 µM (active)
same,AC50,[17],78.3 µM (active)
same,outcome,[17],inactive
same,AC50,[6],81.6 µM (active) and 83.4 µM (active)
same,outcome,[7],inactive
CC(C)(C1CCC(O)CC1)C1CCC(O)CC1 (stereo not given),outcome,[1],inactive
